Among the data in PubChem BioAssay (NCI) are growth values, retold here.

About 83,000 compounds went through this panel and 20% of them were active in at least one assay; those are over-represented in the sample as a whole.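 Interpretation: 100, growth as untreated; towards 0, rising growth inhibition; 0, no net growth; 0 to -100, cell death. Compounds scoring below 10 were considered active.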 A number with no mark means an inactive call. The source made the active and inactive calls.

What all share (test): NCI-60 one-dose screen, 48 h (100 = growth as untreated, 0 = no growth, -100 = all killed)
The subject of one assay is NCI-H23 lung. The following applies: 10 µM unless noted.
For a further assay, the system named is NCI-H226 lung. The settings on record: 10 µM unless noted.
The next assay has as its system NCI-H322M lung. The following applies: 10 µM unless noted.
The test system of the next assay is HOP-62 NSCLC. The following applies: 10 µM unless noted.
In a further assay the test system is NCI-H460 lung. The settings on record: 10 µM unless noted.
The next assay relates to HOP-92 NSCLC. The following applies: 10 µM unless noted.
The next assay concerns NCI-H522 lung. The settings on record: 10 µM.
In a further assay the test system is 786-0 renal. The settings on record: 10 µM unless noted.
The subject of the next assay is COLO 205 colon. The settings on record: 10 µM unless noted.
The test system of a further assay is DU-145 prostate. The settings on record: 10 µM unless noted.
The next assay has as its system K-562 leukemia. The settings on record: 10 µM unless noted.
Another assay concerns MALME-3M melanoma. The following applies: 10 µM unless noted.
The next assay concerns MDA-MB-231 breast. The following applies: 10 µM unless noted.
The next assay has as its system SF-268 CNS. The following applies: 10 µM unless noted.
A further assay relates to SF-295 CNS. The settings on record: 10 µM unless noted.
In the next assay the test system is SF-539 CNS. The settings on record: 10 µM unless noted.
A further assay has as its system UACC-257 melanoma. The following applies: 10 µM unless noted.
The test system of the next assay is M14 melanoma. The settings on record: 10 µM unless noted.
The next assay concerns RXF 393 renal. The following applies: 10 µM unless noted.

Regarding `COC(=O)c1c(NC(=O)CSc2nnnn2-c2ccc(OC)cc2)sc(C)c1C`, the growth with NCI-H23 lung is 76.7%; with NCI-H226 lung, 79.4%; with NCI-H322M lung, 100%; in the assay with HOP-62 NSCLC, 99.3%; in the assay with NCI-H460 lung it was 106%; in the assay with HOP-92 NSCLC, 75.1%. The growth in the assay on NCI-H522 lung is 91.1%; with 786-0 renal, 107%; with COLO 205 colon it was 105%; with DU-145 prostate, 108%; in the assay on K-562 leukemia it was 81.5%; in the assay with MALME-3M melanoma, 104%. Moreover, the growth in the assay on MDA-MB-231 breast was 76.5%; with SF-268 CNS, 93.5%; in the assay with SF-295 CNS, 156%; in the assay on SF-539 CNS, 98.3%; in the assay with UACC-257 melanoma, 16.8%; in the assay on M14 melanoma, 95.8%.
Regarding `COc1ccc(CNC(=O)c2c(C)n([O-])c3ccccc3[n+]2=O)cc1`, the growth with NCI-H23 lung was 93.8%; in the assay on NCI-H226 lung it was 102%; in the assay on NCI-H322M lung it was 144%; in the assay on HOP-62 NSCLC, 94.3%; in the assay with NCI-H460 lung, 112%; in the assay on HOP-92 NSCLC, 82.6%. In addition, the growth was -15.1% (active) in the assay on NCI-H522 lung; 101% in the assay on 786-0 renal; 122% in the assay with COLO 205 colon; 94.9% in the assay with K-562 leukemia; 153% in the assay on MALME-3M melanoma; 103% with MDA-MB-231 breast. Moreover, the growth is 99.7% in the assay on SF-268 CNS; 111% in the assay with SF-295 CNS; 112% in the assay on SF-539 CNS; 90.4% in the assay on UACC-257 melanoma; 104% with M14 melanoma.
As to `O=C(COc1ccc(/C=C2\Oc3ccc4ccccc4c3C2=O)cc1)c1ccc(Cl)cc1`, the growth was 98.2% with NCI-H23 lung; 106% in the assay on NCI-H226 lung; 102% with NCI-H322M lung; 105% in the assay with HOP-62 NSCLC; 110% in the assay with NCI-H460 lung; 97.7% in the assay on HOP-92 NSCLC. The growth in the assay with NCI-H522 lung is 61.9%; with 786-0 renal, 106%; in the assay on COLO 205 colon, 124%; in the assay with K-562 leukemia, 89.7%; with MALME-3M melanoma, 110%; with MDA-MB-231 breast, 113%. The growth in the assay on SF-268 CNS is 97.6%; with SF-295 CNS, 96.9%; with SF-539 CNS, 93.1%; in the assay with UACC-257 melanoma, 103%; in the assay on M14 melanoma, 95%.
Regarding `O=[N+]([O-])c1cc([N+](=O)[O-])c(N2CCCC2)cc1NN=C(c1ccc(O)cc1)c1ccc(O)cc1`, the growth in the assay with NCI-H23 lung was 9.44% (active); in the assay on NCI-H226 lung, 94.8%; with NCI-H322M lung it was 91.7%; in the assay with HOP-62 NSCLC it was 23.3%; in the assay on NCI-H460 lung, 9.13% (active); with HOP-92 NSCLC, 87.7%. Moreover, the growth in the assay with NCI-H522 lung is -42% (active); with 786-0 renal it was 0.661% (active); with COLO 205 colon, 30.6%; in the assay with DU-145 prostate, 95.8%; in the assay on MALME-3M melanoma, 140%; in the assay with MDA-MB-231 breast it was 93.6%. The growth is -22.2% (active) with RXF 393 renal; 77.3% with SF-268 CNS; 79.6% with SF-295 CNS; 61.9% with SF-539 CNS; 7.88% (active) with M14 melanoma.
With `C[N+]1(C)C2CC[C@@H]1CC(OC(=O)C(O)c1ccccc1)C2` (stereo partly specified), the growth is 95.9% with NCI-H23 lung; 84.7% in the assay with NCI-H226 lung; 97.8% in the assay on NCI-H322M lung; 117% in the assay on HOP-62 NSCLC; 119% in the assay with NCI-H460 lung; 91.4% with HOP-92 NSCLC. Further, the growth was 110% with NCI-H522 lung; 104% in the assay with 786-0 renal; 129% with COLO 205 colon; 127% in the assay with DU-145 prostate; 94.1% with MALME-3M melanoma; 107% in the assay with MDA-MB-231 breast. Moreover, the growth with RXF 393 renal was 111%; in the assay with SF-268 CNS, 114%; with SF-295 CNS it was 104%; in the assay with SF-539 CNS it was 108%; in the assay with UACC-257 melanoma, 110%; in the assay with M14 melanoma, 105%.
In the case of `COc1ccc2c(c1)C(=Nc1cc(OC)c(OC)c(OC)c1)C(=O)N2`, the growth in the assay on NCI-H23 lung is 96.6%; with NCI-H226 lung, 97.1%; with NCI-H322M lung, 108%; in the assay with HOP-62 NSCLC, 36.1%; in the assay on NCI-H460 lung it was 116%; in the assay on HOP-92 NSCLC it was 56.8%. For the same compound, the growth in the assay on NCI-H522 lung is 89.9%; in the assay on 786-0 renal, 104%; in the assay on COLO 205 colon, 92.5%; with K-562 leukemia, 102%; with MALME-3M melanoma, 90.8%; in the assay with MDA-MB-231 breast it was 103%. Further, the growth was 98% in the assay with SF-268 CNS; 171% with SF-295 CNS; 103% in the assay with SF-539 CNS; 102% in the assay with UACC-257 melanoma; 101% in the assay with M14 melanoma.
On to `Cc1cc2ccccn2c1C(=O)c1ccc(C(=O)c2ccccc2)cc1`, for which the growth was 84% in the assay with NCI-H23 lung; 86.9% in the assay with NCI-H226 lung; 90.1% in the assay with NCI-H322M lung; 98.4% with HOP-62 NSCLC; 97.3% with NCI-H460 lung; 82.3% in the assay on HOP-92 NSCLC. Moreover, the growth in the assay with NCI-H522 lung was 79.7%; with 786-0 renal, 84.9%; with COLO 205 colon it was 102%; with DU-145 prostate, 85.8%; in the assay with K-562 leukemia, 94.3%; in the assay on MALME-3M melanoma, 76.8%. The growth in the assay on MDA-MB-231 breast is 91%; with SF-268 CNS, 99.7%; in the assay on SF-295 CNS, 83.2%; in the assay with SF-539 CNS it was 98.7%; in the assay on UACC-257 melanoma it was 43.4%; with M14 melanoma, 91.1%.
With `COc1ccc2nc(N/N=C(\C)c3ccccn3)cc(C)c2c1`, the growth with NCI-H23 lung is 19.8%; in the assay with NCI-H226 lung, -49.5% (active); in the assay on NCI-H322M lung, 8.51% (active); in the assay on HOP-62 NSCLC, 2.82% (active); with NCI-H460 lung, -68% (active); in the assay on HOP-92 NSCLC it was 7.16% (active). The growth in the assay on NCI-H522 lung is -20.8% (active); in the assay on 786-0 renal, -89.7% (active); in the assay on COLO 205 colon, -78.2% (active); with K-562 leukemia it was -51.5% (active); with MALME-3M melanoma it was -24% (active); with MDA-MB-231 breast, -63.1% (active). The growth was -2.13% (active) in the assay with SF-268 CNS; -81.2% (active) in the assay on SF-295 CNS; -90.6% (active) in the assay with SF-539 CNS; 16.7% in the assay on UACC-257 melanoma; -78.7% (active) in the assay on M14 melanoma.
With `CCCCN1c2nc3ccccc3cc2Sc2cc3ccccc3nc21`, the growth in the assay on NCI-H23 lung is 97.6%; with NCI-H226 lung, 93.2%; in the assay on NCI-H322M lung, 104%; in the assay with HOP-62 NSCLC it was 90.7%; in the assay on NCI-H460 lung, 99%; in the assay on HOP-92 NSCLC, 28.4%. Also, the growth with NCI-H522 lung was 92.8%; with 786-0 renal, 98.5%; in the assay with COLO 205 colon, 132%; with K-562 leukemia, 99.4%; with MALME-3M melanoma, 117%; with MDA-MB-231 breast, 76.4%. Further, the growth with SF-268 CNS is 91.7%; in the assay with SF-295 CNS, 768%; in the assay on SF-539 CNS it was 100%; in the assay with UACC-257 melanoma, 104%; in the assay on M14 melanoma it was 103%.
